Whole data set: some 35,000 sequences, median “fluorescence intensity (a.u.)” near 10,000, cut for the highest 2% near 52,000. Many of the other results were omitted from the sample, so the highest values are more common in it than they were.
target: T1, OsWOX13 (Oryza sativa, UniProt Q5QMM3 1-267); test: protein-binding microarray (RPBM); PBS, 2% BSA, 51.3 ng/ul salmon testes DNA, 50 uM zinc acetate, 200 nM TF, 25 C, 1 h; high values mean tight binding; conditions: protein: recombinant; tags: N-terminal polyhistidine and DsRed monomer fusion (pET32a); label: CyDye5-dUTP incorporated in the synthesized complementary strand; 3' TTTTT single-stranded linker to array surface; dsDNA, one strand shown
T1 sequence: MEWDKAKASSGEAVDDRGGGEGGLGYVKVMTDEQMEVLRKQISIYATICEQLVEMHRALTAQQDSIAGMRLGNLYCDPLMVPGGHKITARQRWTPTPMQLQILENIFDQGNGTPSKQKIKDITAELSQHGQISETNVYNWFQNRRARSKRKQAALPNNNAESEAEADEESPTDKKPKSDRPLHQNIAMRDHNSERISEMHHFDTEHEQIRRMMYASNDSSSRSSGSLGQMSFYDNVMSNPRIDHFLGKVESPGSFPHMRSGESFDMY
In short: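 An Axon 4000B scanner gave the binding signal as per-feature fluorescence intensity in arbitrary units. This followed washing of a custom Agilent array that had been incubated for 1 h at 25 °C with 200 nM protein in PBS, 2% BSA, salmon testes DNA and 50 µM zinc acetate. The proteins were transcription factors fused at the N-terminus to polyhistidine and DsRed, expressed in E. coli BL21-CodonPlus and purified on Ni–NTA.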

Sequence | binding signal
GTGACAAACTGACAACAGGTTGTTTAGTTTTCCATGATTACGGAGTCACCTAGTGCAG | 4530 fluorescence intensity (a.u.)
ACGTTGATTAGTTAGTACTAACCTACTCCTACGTGTTAACCGGAGTCACCTAGTGCAG | 30400 fluorescence intensity (a.u.)
ATAAAATTAAAGTAAATGTGATACAAACGTGGCATGTTTGCGGAGTCACCTAGTGCAG | 8490 fluorescence intensity (a.u.)
CCTGTTAAATTGATCTGCCCTGATTAATTGACCCACCGACCGGAGTCACCTAGTGCAG | 38100 fluorescence intensity (a.u.)
TGAAATTATTAGCAGGGTTTTAAATCTTCTGTTATAGCTGCGGAGTCACCTAGTGCAG | 4040 fluorescence intensity (a.u.)
ATGAGATAAATTGATTGTTAACCATGTATGTCTCTAAGGTCGGAGTCACCTAGTGCAG | 56400 fluorescence intensity (a.u.)
CTAAAATTACATATGTAATTTAGGCACTTACATATGTAATCGGAGTCACCTAGTGCAG | 19500 fluorescence intensity (a.u.)
TTAATTACAAATTGATTTGATCACGTAGATAATTACATCACGGAGTCACCTAGTGCAG | 62000 fluorescence intensity (a.u.)
CGTAATTGTTTAGTTGCAAAAGGATAAGCACCAAACCAAACGGAGTCACCTAGTGCAG | 12400 fluorescence intensity (a.u.)
ATAAATTTTATAAACTTGACTGCCTCTGGTTGTATATGCACGGAGTCACCTAGTGCAG | 23900 fluorescence intensity (a.u.)
ATAAACTGGAACAGAAGGCCAGGCGGAAATAAACTGGACACGGAGTCACCTAGTGCAG | 6490 fluorescence intensity (a.u.)
TGATGATTGGTTTCTTGGCCAATGGTTTGGTTGTTGTTTTCGGAGTCACCTAGTGCAG | 23100 fluorescence intensity (a.u.)
TACCTCGCGACTAATTGGGCCTCCACTAACACCTAGATTCCGGAGTCACCTAGTGCAG | 4340 fluorescence intensity (a.u.)
ACTAGACAATTTGAATTTACAACTATATATACTCCCAATCCGGAGTCACCTAGTGCAG | 3250 fluorescence intensity (a.u.)
CATTGATAGATTGCAAAAGCTAGCTGTCTGGGAGATGGTGCGGAGTCACCTAGTGCAG | 49500 fluorescence intensity (a.u.)
AAATTAACTTAATTAATAAGTTGAGCAGCCTGTAGGCCTTCGGAGTCACCTAGTGCAG | 17500 fluorescence intensity (a.u.)
AATCATGGCGTAATTAGGCTTAAAAGATTCGTCTCGCAATCGGAGTCACCTAGTGCAG | 3620 fluorescence intensity (a.u.)
AGTTAATGAAATAATGCCAGCCTGCTGTCTTCTGATTATCCGGAGTCACCTAGTGCAG | 6010 fluorescence intensity (a.u.)
ATTTGATTGAATGTAGAGATTCTTGTAATAGGATTCTTTGCGGAGTCACCTAGTGCAG | 64700 fluorescence intensity (a.u.)
TATTAATTGAGTGAGATTTGGGGTATTCAGTCGACTGGCACGGAGTCACCTAGTGCAG | 54900 fluorescence intensity (a.u.)
TCTTTGTCAATCTTGTTTGGTTGCTCAAATCTTTTGGTGGCGGAGTCACCTAGTGCAG | 7260 fluorescence intensity (a.u.)
TATATGGATTAACAGATAATTAGCAGCGGGGTTAGCAAAACGGAGTCACCTAGTGCAG | 21000 fluorescence intensity (a.u.)

Sequence | binding signal
TACTATGATTTTCTTTGAATTCAGGTCCTTGCGATTCCAGCGGAGTCACCTAGTGCAG | 3510 fluorescence intensity (a.u.)
TATGATTGGCATGGCCTGAATGGATGGATGAATTTTGGATCGGAGTCACCTAGTGCAG | 58500 fluorescence intensity (a.u.)
AATAAGGGACTTAATTAGTCTAGGTTAAACTGGATGTTGCCGGAGTCACCTAGTGCAG | 4640 fluorescence intensity (a.u.)
GAGAGATGATGGGCTGGTTTGGTTTGAGGCCTAAATTAGGCGGAGTCACCTAGTGCAG | 3660 fluorescence intensity (a.u.)
ATCCAATCATTTCAAAACGTATTCCTCAGCACATTAAACGCGGAGTCACCTAGTGCAG | 19400 fluorescence intensity (a.u.)
AAGTTTGATTGAAATTGGAACGATGTGACGGAAAAGTTGACGGAGTCACCTAGTGCAG | 35100 fluorescence intensity (a.u.)
TGTCAGATTGGATGGATTGTGCTACTGTACATGCATAGTGCGGAGTCACCTAGTGCAG | 37000 fluorescence intensity (a.u.)
ATGAAATGATTTGATTGAAATATTATGAAATGATTTGAGACGGAGTCACCTAGTGCAG | 39500 fluorescence intensity (a.u.)
TGTGTTCTTGATTTGTGTTGTGTTTGTAGATCGTAGTTTGCGGAGTCACCTAGTGCAG | 10200 fluorescence intensity (a.u.)
CGAATTAACTAGATCATATTACTCTTTCATGCAATAAACACGGAGTCACCTAGTGCAG | 4320 fluorescence intensity (a.u.)
GGTAATTGATTATGCACCTGATCTAGATACATGTACAGCTCGGAGTCACCTAGTGCAG | 61800 fluorescence intensity (a.u.)
GGACGTATATATACATTGATTAATACCAAATCCTCAGCACCGGAGTCACCTAGTGCAG | 4520 fluorescence intensity (a.u.)
GTTTTCCTAATTAATTGCTAGCTCGATTTGCTCGGTGATCCGGAGTCACCTAGTGCAG | 29900 fluorescence intensity (a.u.)
ATATATATATATATATATATATATATATATATAAACCCAACGGAGTCACCTAGTGCAG | 24000 fluorescence intensity (a.u.)
ATGATGATTGACTTATGTGAATATATTGTCTATATATGCACGGAGTCACCTAGTGCAG | 60300 fluorescence intensity (a.u.)
TCTCATCAATTGAATGGATATTATATTTTAATGTGTTCAGCGGAGTCACCTAGTGCAG | 8660 fluorescence intensity (a.u.)
ATAACTAATAAATGATTGAATTAGATGAATAGGTAGTTTCCGGAGTCACCTAGTGCAG | 31000 fluorescence intensity (a.u.)
CCTAATTAATCTGTCATTAGCAAATATTTATTGTAGCATCCGGAGTCACCTAGTGCAG | 47000 fluorescence intensity (a.u.)
GTAATTGGGAGGGAATTTCTCCTTTACTTCGCCTAAACAACGGAGTCACCTAGTGCAG | 14100 fluorescence intensity (a.u.)
ATATGATCGTATAATTAAATGAGATCATGATTAAGTGGAGCGGAGTCACCTAGTGCAG | 16400 fluorescence intensity (a.u.)
ATTTAATAGTATTAAACGTAGATTACTGATAAAACCTATTCGGAGTCACCTAGTGCAG | 4260 fluorescence intensity (a.u.)
